Compounds with a hit are over-represented: about 0.51% of the library has one in this group of screens.
Epigenetic reg = epigenetic control regulation, reporter derepression. murine LDR cells, GFP reporter derepression, 30 h. Potency, µM (titrated, usually from 53.9 µM), usual class: activators. actives 0.2% (n = 280,000); note: nearly all actives have a fitted effect of over 60% in size
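GFP-positive cell count by laser-scanning cytometry (objects 20–120 um) after 30 h, 37 C compound exposure of murine LDR cells; reporter is CMV-GFP integrated at a silenced locus, inducible by HDAC or DNMT inhibitors.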
Vif-A3G inh = inhibitors of Vif-APOBEC3G interaction; Q9HC16; HeLa A3G-eYFP + Vif (tagged APOBEC3G with the HIV-1 protein that degrades it), YFP fluorescence, overnight; Potency, µM (titrated, usually from 46.1 µM), hits mostly inhibitors; actives 0.076% (n = 410,000); note: nearly all actives have a fitted effect of over 60% in size
Target sequence (Q9HC16 whole entry, looked up): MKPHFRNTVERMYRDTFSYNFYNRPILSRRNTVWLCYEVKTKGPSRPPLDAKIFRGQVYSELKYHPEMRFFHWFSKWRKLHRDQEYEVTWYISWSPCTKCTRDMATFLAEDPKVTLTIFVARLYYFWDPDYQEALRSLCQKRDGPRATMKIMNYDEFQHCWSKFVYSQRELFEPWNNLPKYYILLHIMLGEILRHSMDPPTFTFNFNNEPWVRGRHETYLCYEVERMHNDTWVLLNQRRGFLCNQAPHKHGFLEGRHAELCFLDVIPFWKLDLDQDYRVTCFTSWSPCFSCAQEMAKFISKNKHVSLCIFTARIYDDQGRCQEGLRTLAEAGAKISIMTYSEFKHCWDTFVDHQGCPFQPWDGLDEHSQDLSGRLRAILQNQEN
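HeLa cells stably expressing Vif and C-terminally eYFP-tagged A3G, seeded overnight at 37 deg C, then exposed to compound by pintool overnight at 37 deg C. Rise in yellow fluorescence (Ex 488/Em 500-530, Acumen) marks blocked Vif-driven A3G degradation.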
Vif-APOBEC3F blk = Vif-A3F binding inhibition; HeLa A3F-eYFP + Vif (tagged APOBEC3F with the HIV-1 protein that degrades it), YFP fluorescence increase; Potency, µM (doses to about 46.1 µM); actives 0.2% (n = 390,000); AID 602313; note: nearly all actives have a fitted effect of over 65% in size
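HeLa cells stably expressing Vif plus C-terminally eYFP-tagged A3F were seeded, incubated overnight at 37 deg C, dosed with compound, incubated overnight again at 37 deg C. Yellow fluorescence (Ex 488/Em 500-530) reported blocked Vif-mediated A3F-eYFP degradation.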
PINK1 expr mod = modulators of PINK1 expression | Potency, µM (doses to about 76.6 µM), usual class: activators | AID 624263 | PINK1 immunofluorescence, high-content cytometry, 24 h | actives 0.2% (n = 410,000); active = well fitted activation curve with a large enough effect; inconclusive = small, poorly fitted or top-dose-only effect; cell line not stated here; note: nearly all actives have a fitted effect of over 65% in size
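A stable cell line was treated with compounds at 5 concentrations for 24 hours, with CCCP as control. PINK1 levels and mitochondrial localization were measured by immunofluorescence with mitochondrial, cell and nuclear markers after fixation, read by laser-scanning cytometry.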
A number is an active result; – = inactive; ? = inconclusive; · = no result shown; [ ] = remark or other dose. Unless noted, calls come from the whole dose curve; as a rule, active = well fitted curve in the direction sought with a large enough effect; inconclusive = small, poorly fitted or top-dose-only effect, or another doubt; inactive = no such curve, though single readings can be large; an effect the other way counts as inactive or inconclusive.

SMILES | Epigenetic reg | Vif-A3G inh | Vif-APOBEC3F blk | PINK1 expr mod
Cc1ccc(C2=NC(C(F)(F)F)(C(F)(F)F)c3c(n(-c4ccc(F)cc4)c(=O)[nH]c3=O)N2)cc1 | – | – | – | 40µM
CC1=C(C(=O)Nc2ccccc2C(=O)N2CCC(C)CC2)SCCO1 | · | – | – | –
Oc1cc(-c2ccc(N3CCCCC3)nc2)cc2cccnc12 | · | – | ? | 13µM
COc1nc(-c2ccccc2)nnc1-c1ccccc1 | – | – | – | –
Nc1nc(-c2ccc(Cl)cc2)nnc1-c1ccc(Br)cc1 | ? | – | ? | 45µM
COc1cccc(Nc2cc(C)nc3nc(-c4ccc(Cl)cc4)nn23)c1 | – | – | – | –
O=C(NN1C(=O)C2C3C=CC(C3)[C@H]2C1=O)c1cccnc1 (stereo partly drawn) | – | – | – | –
Oc1ccc(Cl)cc1C=Nc1ccccc1Br | – | – | – | –
COc1cc2c(cc1OC)CN(Cc1cc(OC)c3c(c1)OCO3)CC2 | · | – | – | –
COc1cc(/C=C2\NC(=S)N(C)C2=O)ccc1O | – | – | – | –
Cc1ccc2c(c1)N(C)/C(=C/c1cccc[n+]1CCO)S2 | · | ? | 12.6µM | –
C/C(=N\Nc1nc(C)cc(-c2ccccc2)n1)c1ccc(F)cc1 | · | – | 20µM | –
CC(=O)c1ccc2c(c1)N(C)c1ccccc1S2 | – | – | – | –
Cc1ccc(N(C)C(=O)c2noc3c2CCCCC3)cc1C | – | – | – | –
Cc1nnc(NC(=O)c2sc3nc(-c4cccs4)cc(C(F)(F)F)c3c2N)s1 | – | ? | 7.08µM | –
CNC(=S)N/N=C(\C)c1ccc(Cl)s1 | – | – | 7.9µM | –
Cc1ccc(CNc2ccc3c(c2)OCO3)cc1 | – | 22µM | 25µM | ?
O=S(=O)(NCCNc1ncc(C(F)(F)F)cc1Cl)C(F)(F)F | – | – | – | 40µM
O=C(COc1ccc(Cl)cc1Cl)N/N=C/c1ccc[nH]1 | · | – | ? | –
Cc1nc(Cl)cc(CS(=O)(=O)c2ccc(Cl)cc2)n1 | – | – | – | –
COc1ccc(/C=C2\SC(=S)N(CCC(=O)NC3=NCCS3)C2=O)cc1OC | – | – | ? | –
Oc1cc(-c2ccncc2)cc2cccnc12 | · | ? | – | –
O=c1[nH]c(=O)n(-c2ccc(F)cc2)c2c1C(C(F)(F)F)(C(F)(F)F)N=C(c1ccc(F)cc1)N2 | – | – | – | 10µM
C=CCN1C(=O)/C(=C/c2ccc(OCC(=O)O)cc2)S/C1=N/c1nccs1 | – | – | – | –
CCC(C)N1C(=O)/C(=C/c2c(NCCCOC(C)C)nc3c(C)cccn3c2=O)SC1=S (stereo not drawn) | 3.16µM | ? | – | –
SMILES | Epigenetic reg | Vif-A3G inh | Vif-APOBEC3F blk | PINK1 expr mod
CS(=O)(=O)c1ccc(C(=O)OCC(=O)NCc2cccs2)cc1[N+](=O)[O-] | · | – | – | –
Cc1ccc(NC(=O)C(=O)NCC(c2cccnc2)N2CCc3ccccc3C2)cc1 (stereo not drawn) | 22µM | – | – | –
Cn1c(=NC(=O)C2CCCCC2)sc2cc([N+](=O)[O-])ccc21 | – | – | – | –
CCCCCCSc1cccc(-c2nc3cc(C)ccn3c2NC2CCCCC2)c1 | · | – | – | ?
COCCCNC(=S)N/N=C/c1ccc(OC)cc1 | – | – | 22.4µM | –
c1ccc2c(c1)nc(N1CCOCC1)c1nnnn12 | – | – | 3.2µM | –
N#Cc1nc(-c2ccccc2Cl)oc1N1CCCCC1 | – | – | – | –
COC1=C/C(=C/c2c(N)n3nc(-c4ccc(C)cc4)sc3nc2=O)C=CC1=O | ? | – | 11.2µM | –
FC(F)(F)c1ccccc1NC(=S)N1CCCC1 | – | – | ? | –
C=CCN1C(=O)/C(=C/c2ccc(O)c(OC)c2)S/C1=N/c1nccs1 | – | ? | 32µM | –
CN(C)c1ccc(/C=C2/C[N+](C)(C)C/C(=C/c3ccc(N(C)C)cc3)C2=O)cc1 | · | ? | 10µM | –
CCCCN1/C(=C/c2cccc[n+]2C)Sc2cc(NC(C)=O)ccc21 | · | – | – | –
COc1cccc(C2/C(=C(\O)c3ccc4c(c3)OCCO4)C(=O)C(=O)N2CCCn2ccnc2)c1 (stereo not drawn) | · | – | – | –
CCCNC(=O)Cn1c(=O)/c(=C\c2ccc(-c3ccc([N+](=O)[O-])cc3)o2)s/c1=C\C(=O)C(C)(C)C | 0.2µM | – | – | ?
CN(C)CCNc1ccc2nnn3c4ccc(O)cc4c(=O)c1c23 | · | – | ? | –
CCN1C(=O)/C(=C/c2ccc(N3CCCC3)cc2)NC1=S | ? | 8.91µM | 25.1µM | –
CCCN1C(=O)/C(=C/c2ccc(OCC(=O)OCC)cc2)NC1=S | – | – | – | –
COc1cc(OC)c(C2Nc3cccc4cccc(c34)N2)c(OC)c1 | · | – | 11µM | –
O=[N+]([O-])c1ccc(O)c2ncccc12 | 6.31µM | – | ? | –
CCOC1=C/C(=C/c2c(N)n3oc(C)cc3nc2=O)C=CC1=O | – | · | · | ·
N#C/C(=C/c1ccc(N2CCOCC2)o1)c1ccc(Br)cc1 | 4µM | ? | · | ?
Nc1c(C(=O)N/N=C/c2cccnc2)oc2nc(-c3ccccc3)cc(-c3ccco3)c12 | – | – | 10µM | ?
N#C/C(=C\N1CCOCC1)c1ccccc1 | – | – | – | –
CCOC(=O)c1oc2ccccc2c1NC(=O)COC | – | – | – | –
CNC(=S)N/N=C(\C)c1ccc(N2CCOCC2)cc1 | ? | – | ? | –
SMILES | Epigenetic reg | Vif-A3G inh | Vif-APOBEC3F blk | PINK1 expr mod
CCOC(=O)c1c(CSc2nc(C)cc(C)c2C#N)n(C)c2cc(Br)c(OC(C)=O)cc12 | – | – | – | –
COc1ccc(Nc2nc(NCc3ccco3)nc(N/N=C/c3ccccc3)n2)cc1 | – | – | – | –
CCSC1=N/C(=C\C=C2/Oc3ccccc3N2CC)C(=O)S1 | 11µM | 7.1µM | 6.3µM | –
CCOc1ccc(/C=C(\C#N)C(=O)Nc2cccnc2)cc1 | – | – | – | –
Cc1cccc(-c2noc(-c3ccc(NCc4ccco4)c([N+](=O)[O-])c3)n2)c1 | – | – | 10µM | –
CCOc1ccc(CNC(=O)Nc2ccc3c(c2)N(C)C(=O)c2ccccc2S3)cc1 | ? | – | – | –
COc1cccc2c(Cl)c(CCCl)c(C)nc12 | – | – | – | –
Cc1n[nH]c(=S)n1/N=C/c1ccccc1OCc1ccc(Cl)cc1Cl | – | – | – | 12.6µM
O=c1c2ccccc2nc(COc2ccccc2)n1/N=C/c1ccc(O)cc1O | – | – | – | –
O=C(Nc1cccc(Cl)c1)c1c(NC(=O)C(F)(F)F)sc2c1CCCC2 | – | – | – | 40µM
CC(C)(C)C1C=C(Sc2ccccc2)C(=O)O1 (stereo not drawn) | – | – | – | 16µM
CN(C)c1ccc(/C=C/c2nc3ccccc3s2)cc1 | ? | ? | ? | 45µM
Cc1cccc(NC(=O)/C=C/c2ccc([N+](=O)[O-])s2)c1 | 7.1µM | ? | 7.1µM | –
O=C(Cn1cc(S(=O)(=O)Cc2ccccc2F)c2ccccc21)NCc1ccccc1Cl | – | – | – | –

Bioassay records deposited in PubChem by National Center for Advancing Translational Sciences (NCATS).
